Test results published in PubChem BioAssay (NCATS).
Several values for one entry are separate records, joined by “and”; a condition that tells them apart may be missing. Identical values can stand only once. Records with an inconclusive call do not appear. Values without a mark were called inactive. Activity calls are given as the source filed them. The call rests on the fitted dose curve; in most records, active means well fitted cell-killing curve with a large enough effect; inconclusive means small, poorly fitted or top-dose-only effect, or effect the other way; inactive means no such curve, though single readings can be large or run the other way.

Test: Viability qHTS for spleen associated tyrosine kinase inhibitor (SYKi) naive MV4-11 cells (AID 1963823); further: nearly all actives have a fitted effect of over 40% in size
Details: MV4-11 AML viability, CellTiter-Glo luminescence, 72 h; series mostly up to 45 µM
How it was run: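 SYKi-naive MV4-11 AML cells, 500 per well, were exposed to library compounds for 72 hr at 37 C, 5% CO2. Viability was then read by CellTiter-Glo luminescence after 10 min at room temperature.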
Potency means the concentration at half of the fitted maximal effect.

Compound	Potency	viability (% of control)
CC(=O)O[C@@H]1[C@@H](CO)O[C@@](CO)(O[C@H]2O[C@H](COC(=O)/C=C/c3ccccc3)[C@@H](O)[C@H](O)[C@H]2O)[C@H]1O	inactive	–
O=C(/C=C/c1ccc(O)cc1)OC[C@H]1O[C@H](O[C@@]2(CO)O[C@@H](CO)[C@H](O)[C@H]2O)[C@H](O)[C@@H](O)[C@@H]1O	inactive	–
Cn1nnc(-c2ccc(-c3ccc(N4C[C@H](COP(=O)(O)O)OC4=O)cc3F)cn2)n1	inactive	–
C[C@@H]1O[C@@H](O[C@H]2[C@H](O[C@H]3[C@H](O[C@H]4CC[C@@]5(C)C(CC[C@]6(C)C5CC=C5[C@@H]7CC(C)(C)C[C@@H](O)[C@]7(C)CC[C@]56C)[C@@]4(C)CO)O[C@H](C(=O)O)[C@@H](O)[C@@H]3O)O[C@H](C(=O)O)[C@H](O)[C@@H]2O)[C@H](O)[C@H](O)[C@H]1O (some centres undefined)	–	83.8% [at 9.25 µM]
CC(=O)N[C@@H](CCCCN)C(=O)N(C)[C@@H](CC(C)C)C(=O)N[C@H](C(=O)N(C)[C@@H](Cc1ccccc1)C(=O)N[C@H](Cc1ccccc1)C(N)=O)C(C)C	–	93.5% [at 4.97 µM]
C=C1C(=O)O[C@H]2/C=C(/C)[C@@H](OC(C)=O)C/C=C(\C)C[C@@H](OC(=O)/C(=C/C)COC(=O)/C(=C/C)CO)[C@@H]12	1780 nM (active)	–
O=C(CCc1ccccc1)c1c(O)c([C@@H]2O[C@H](CO)[C@@H](O)[C@H](O)[C@H]2O)c(O)c([C@@H]2O[C@H](CO)[C@@H](O)[C@H](O)[C@H]2O)c1O	inactive	–
C=CC(=O)N1CCCC(n2nc(-c3ccc(Oc4ccccc4)cc3)c3c(N)ncnc32)C1 (centres undefined)	580 nM (active)	–
CC(=O)OC1C(=O)C2(C)C(O)CC3OCC3(OC(C)=O)C2C(OC(=O)c2ccccc2)C2(O)CC(OC(=O)C(O)C(NC(=O)c3ccccc3)c3ccccc3)C(C)=C1C2(C)C (centres undefined)	5.8 nM (active)	–
CCN(CC)C(=O)c1ccc(Nc2nc(OCC3CCCCC3)c3[nH]cnc3n2)cc1	1030 nM (active)	–

Test: Viability qHTS for spleen associated tyrosine kinase inhibitor (SYKi) drug resistant MV4-11 cells (AID 1963824); further: nearly all actives have a fitted effect of over 35% in size
Details: SYKi-resistant MV4-11 viability, CellTiter-Glo, 72 h; series mostly up to 45 µM
How it was run: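 SYK inhibitor-resistant MV4-11 AML cells, 500 per well, added to predispensed compounds and incubated 72 hr at 37 C, 5% CO2. Viability measured by CellTiter-Glo luminescence after 10 min at room temperature.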

Compound	Potency	viability, % of control
CC1CC2(O)OC(=O)C3=C2C(CCC3)[C@@]12C[C@@H](c1ccoc1)OC2=O (some centres undefined)	inactive	–
CO[C@H]1[C@@H](O)[C@H](O[C@H]2CC[C@@]3(C)C(CCC4C3CC[C@]35COC6(COC(=O)C6)C3CCC45O)C2)O[C@@H](C)[C@@H]1OC1OC(CO)C(OC2OC(CO)C(O)C(O)C2O)C(O)C1O (some centres undefined)	1.1 µM (active)	–
O=C(Nc1ccccc1)N1CCN(c2nc(-c3ccccc3)ns2)CC1	16.4 µM (active)	–
Cc1ccccc1NC(=O)Nc1ccc(CC(=O)N(C)[C@@H](CC(C)C)C(=O)NCC[C@H](NC(=O)[C@@H]2CCCN2S(=O)(=O)c2cc(Cl)cc(Cl)c2)C(=O)O)cc1	inactive	–
CNC(=O)c1ccc2c(c1)CCO[C@H]2CCN1CCN(c2ccc(C(N)=O)cc2)CC1	inactive	–
C=C1C[C@]23C[C@@]1(O)CC[C@H]2[C@@]12C=C[C@H](O)[C@@](C)(C(=O)O1)[C@H]2[C@@H]3C(=O)O	inactive	–
CC(C)(C)S(=O)(=O)c1ccc2nccc(Nc3n[nH]c4ccc(F)cc34)c2c1	9.34 µM (active)	–
C[C@@H]1C(=O)O[C@H]2CC34[C@H]5C[C@@H](C(C)(C)C)C36[C@@H](OC(=O)[C@@H]6O)OC4(C(=O)O5)[C@]21O (some centres undefined)	inactive	–
Cc1nc(C#Cc2ccnc(Cl)c2)c(C)n1-c1ccc(OC(F)(F)F)cc1	23.1 µM (active)	–
CC(=O)OCC(Cc1ccccc1)NC(=O)C(Cc1ccccc1)NC(=O)c1ccccc1 (centres undefined)	inactive	–
CN1CCC(c2c(O)cc(O)c3c(=O)cc(-c4ccccc4Cl)oc23)C(O)C1 (centres undefined)	0.206 µM (active)	–
N=c1nc2n(cc1F)C1OC(CO)C(O)C1O2 (centres undefined)	2.59 µM (active)	–
CCCC(CCC)C(=O)NCc1ccc2c(cnn2-c2ccccc2OC)c1	8.2 µM (active)	–
CC(=O)OC[C@]12[C@H](OC(C)=O)C(=O)[C@@H]3[C@@H](O)[C@@]14O[C@@]3(C)COC(=O)c1cccnc1[C@@H](C)[C@H](C)C(=O)O[C@@H]([C@H](O)[C@@H]2OC(C)=O)[C@]4(C)O	3.43 µM (active)	–
OC[C@H]1O[C@@H](OCc2ccccc2)[C@H](O)[C@@H](O)[C@@H]1O	inactive	–
CC(=O)O[C@H]1CC(C)(C)CC2[C@]13CO[C@@]21CCC2[C@@]4(C)CC[C@H](O[C@@H]5OC[C@H](O[C@@H]6O[C@H](CO)[C@@H](O)[C@H](O)[C@H]6O[C@@H]6OC[C@@H](O[C@@H]7O[C@H](CO)[C@@H](O)[C@H](O)[C@H]7O)[C@H](O)[C@H]6O)[C@H](O)[C@H]5O[C@@H]5O[C@H](CO)[C@@H](O)[C@H](O)[C@H]5O)[C@@](C)(CO)C4CC[C@@]2(C)[C@]1(C)C[C@H]3O (some centres undefined)	1.23 µM (active)	–
CC(C)(O)c1ccc2c(c1)C(=O)CC1[C@](C)(CO)CCC[C@]21C (some centres undefined)	inactive	–
CC(C)C1=CC2C(CC[C@]2(C)O)[C@](C)(O)CC1 (some centres undefined)	inactive	–
CC(CO)C1CCC2(C)CC3C(CO)CC(O)C3C(C)(O)C/C=C/12 (centres undefined)	inactive	–
C=C1[C@H]2[C@H](O[C@@H]3O[C@H](COC(=O)/C=C/c4cc(OC)c(O)c(OC)c4)[C@@H](O)[C@H](O)[C@H]3O)OC=C(C(=O)O)[C@H]2C[C@@H]1O	inactive	–

Compound	Potency	viability, % of control
C=C1C(=O)O[C@@H]2[C@H]1CC[C@H](C)[C@]1(CCC(=O)O1)C2(C)O (some centres undefined)	6.51 µM (active)	–
CC12CCC3c4ccc(O)cc4CCC3C1CC(OC1OC(C(=O)O)C(O)C(O)C1O)C2O (centres undefined)	inactive	–
Cc1cc(-c2ccc(/C=C3\SC(=Nc4ccc(Cl)c(C(=O)O)c4)NC3=O)o2)c([N+](=O)[O-])cc1C	inactive	–
CCOC(=O)COc1ccc2c(c1)C[C@@H](NC[C@H](O)c1cccc(Cl)c1)CC2	8.2 µM (active)	–
C/C=C(\C)C(=O)OC1C(C)C2(O)C(C=C(CO)CC3(O)C(=O)C(C)=CC32)C2C(C)(C)C12OC(=O)C(C)C (centres undefined)	0.008 µM (active)	–
Cc1cc(C)c(CNC(=O)c2cc(-c3ccc(N4CCN(C)CC4)nc3)cc3c2c(C)cn3C(C)C)c(=O)[nH]1	14.8 µM (active) and 16.6 µM (active)	–
CN(C)C/C=C/C(=O)Nc1cc2c(Nc3ccc(F)c(Cl)c3)ncnc2cc1OC1CCOC1 (centres undefined)	1.3 µM (active)	–
C[N+]1(C)[C@@H]2CC[C@H]1CC(OC(=O)C(O)c1ccccc1)C2 (some centres undefined)	inactive	–
OC[C@H]1O[C@@H](OCc2ccccc2)[C@H](O[C@@H]2OC[C@@H](O)[C@H](O)[C@H]2O)[C@@H](O)[C@@H]1O	inactive	–
CC(=O)O[C@@H]1[C@@H](CO)O[C@@](CO)(O[C@H]2O[C@H](COC(=O)/C=C/c3ccccc3)[C@@H](O)[C@H](O)[C@H]2O)[C@H]1O	inactive	–
O=C(/C=C/c1ccc(O)cc1)OC[C@H]1O[C@H](O[C@@]2(CO)O[C@@H](CO)[C@H](O)[C@H]2O)[C@H](O)[C@@H](O)[C@@H]1O	inactive	–
Cn1nnc(-c2ccc(-c3ccc(N4C[C@H](COP(=O)(O)O)OC4=O)cc3F)cn2)n1	inactive	–
C[C@@H]1O[C@@H](O[C@H]2[C@H](O[C@H]3[C@H](O[C@H]4CC[C@@]5(C)C(CC[C@]6(C)C5CC=C5[C@@H]7CC(C)(C)C[C@@H](O)[C@]7(C)CC[C@]56C)[C@@]4(C)CO)O[C@H](C(=O)O)[C@@H](O)[C@@H]3O)O[C@H](C(=O)O)[C@H](O)[C@@H]2O)[C@H](O)[C@H](O)[C@H]1O (some centres undefined)	–	86.7% [at 9.25 µM]
CC(=O)N[C@@H](CCCCN)C(=O)N(C)[C@@H](CC(C)C)C(=O)N[C@H](C(=O)N(C)[C@@H](Cc1ccccc1)C(=O)N[C@H](Cc1ccccc1)C(N)=O)C(C)C	–	103% [at 4.97 µM]
C=C1C(=O)O[C@H]2/C=C(/C)[C@@H](OC(C)=O)C/C=C(\C)C[C@@H](OC(=O)/C(=C/C)COC(=O)/C(=C/C)CO)[C@@H]12	1.59 µM (active)	–
O=C(CCc1ccccc1)c1c(O)c([C@@H]2O[C@H](CO)[C@@H](O)[C@H](O)[C@H]2O)c(O)c([C@@H]2O[C@H](CO)[C@@H](O)[C@H](O)[C@H]2O)c1O	inactive	–
C=CC(=O)N1CCCC(n2nc(-c3ccc(Oc4ccccc4)cc3)c3c(N)ncnc32)C1 (centres undefined)	1.16 µM (active)	–
CC(=O)OC1C(=O)C2(C)C(O)CC3OCC3(OC(C)=O)C2C(OC(=O)c2ccccc2)C2(O)CC(OC(=O)C(O)C(NC(=O)c3ccccc3)c3ccccc3)C(C)=C1C2(C)C (centres undefined)	0.0073 µM (active)	–
CCN(CC)C(=O)c1ccc(Nc2nc(OCC3CCCCC3)c3[nH]cnc3n2)cc1	1.46 µM (active)	–
